High-throughput results (PubChem)
Sampled rows, rich in hits. Any-hit rate of the full collection: about 21%.
HCV inhibitor = inhibitors of hepatitis C virus infection | AID 651820 | actives 3.4% (n = 340,000) | Huh7.5.1 HCVcc-Cre infection, luciferase reporter, 44 h | Potency, µM (series often up to 41.8 µM), for the others: at the highest dose activity change, negative = inhibition, actives largely listed as inhibitors; note: potency is the fitted concentration of half-maximal effect; % is set by controls: 0 for no effect and ±100 for the full control effect
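Antiviral activity was scored by luciferase reporter output from cells infected with HCVcc-Cre (~0.5 moi) in presence of compound, 44 h infection period, cells seeded 1,000/well 4 h prior.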
Pf growth 48h = inhibits P. falciparum growth in the first generation, 48 h; P. falciparum luciferase growth in erythrocytes, 48 h; Potency, µM (top dose mostly 28.7 µM), inactives show at the highest dose activity change, negative = inhibition, hits mostly inhibitors; actives 5.9% (n = 310,000); AID 504832; note: potency is the fitted concentration of half-maximal effect; % is set by controls: 0 for no effect and ±100 for the full control effect
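Growth was read as firefly luciferase luminescence after a 48 h, 37 C, 5% CO2 exposure of compounds to reporter-bearing P. falciparum cultures (0.1% parasitemia, 2% hematocrit final) in Albumax-supplemented RPMI 1640.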
Pf growth 96h = P. falciparum growth inhibition at 96 hour, primary screen for plastid delayed-death inhibitors. P. falciparum luciferase reporter growth, 96 h. Potency, µM (titrated, usually from 28.7 µM), for inactives: at the highest dose activity change, negative = inhibition, hits mostly inhibitors. actives 6.9% (n = 320,000). AID 504834; note: potency is the fitted concentration of half-maximal effect; % is set by controls: 0 for no effect and ±100 for the full control effect
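Infected RBCs, 2% Hct / 0.05% parasitemia final; luciferase-reporter P. falciparum; cpd 96 h, 37 C, 5% CO2; luciferase detection reagent; luminescence.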
Shiga toxin inh = Shiga toxin inhibition; Vero cells, Shiga toxin protein synthesis inhibition reporter; inhibition, % at 38.7 µM; actives 9.2% (n = 290,000); in the data active = inhibition mostly above about 28%, no sharp cut-off; inactive = mostly below about 43%; note: 0% is about no effect
HCMV antiviral = human cytomegalovirus inhibition; HFF cells, HCMV-luciferase reporter, 72 h; hits give low values; activity change, negative = inhibition, % at 57.5 µM; actives 4.5% (n = 410,000); AID 1259415; in the data active = activity change below about -60%; inconclusive = no clear call, values can overlap the other calls; inactive = above about -39%; note: % is set by controls: 0 for no effect and ±100 for the full control effect
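Luciferase read-out from HCMV-luciferase-infected HFFs (MOI 1 PFU/cell) 72 h post infection at 37C; compounds added after 16 h cell attachment; activity normalized between buffer-only basal and Salinomycin (10uM) inhibitor controls.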
CHX counter = counter-screen for Shiga toxin inhibitors: cycloheximide protein synthesis inhibition | cell reporter, cycloheximide protein synthesis inhibition counterscreen | max response, % | actives 12% (n = 300,000); in the data active = max response mostly above about 13%, no sharp cut-off; inactive = mostly below about 14%; note: read at 38.3 µM for the half of the compounds with a filed dose; 0% is about no effect
Active calls of the source: *; i = inactive; ? = inconclusive; . = no result shown. Unless noted, calls come from the whole dose curve; as a rule, active = well fitted inhibition curve with a large enough effect; inconclusive = small, poorly fitted or top-dose-only effect, or another doubt; inactive = no such curve, though single readings can be large or run the other way.

SMILES | HCV inhibitor | Pf growth 48h | Pf growth 96h | Shiga toxin inh | HCMV antiviral | CHX counter
O=C(Nc1cc(Sc2nc3ccccc3s2)cc([N+](=O)[O-])c1)c1ccccc1F | 10µM* | ? | ? | -3.1 | 0.5 | 8.9
NC(=O)C[C@H](N)c1cn([C@@H](CC(N)=O)C(=O)N2CCNCC2)nn1 | 27.4% | -3.4% | 100.8% | . | -60.1* | .
N#Cc1ccc(NC(=O)Nc2cccc(C#N)c2)cc1 | 10µM* | 11.7µM* | 6.57µM* | 13.3 | -39.8 | -1.3
Cc1cc(C(=O)COC(=O)c2ccc[nH]c2=O)c(C)n1C1CC1 | -15.3% | 61.5% | 40.3% | 58.4* | -1.1 | 26.9*
O=C(CCCn1c(SCC(=O)c2ccc(O)c(O)c2)nc2ccccc2c1=O)NCC1CCCO1 (stereo not drawn) | ? | 9.28µM* | ? | -12.7 | -20.4 | 0.9
COc1ccc2nc3oc(C(=O)N4CCCCC4)cc3cc2c1 | -25.4% | 51.9% | ? | 75.5* | 21.9 | 30.3*
Cc1ccc(-n2nc3c(=O)n(CC(=O)NCc4ccccc4)nc(C)c3c2C)cc1 | ? | 9.7% | 14.1% | -3.3 | -28.8 | 1.9
C=C(C)C(=O)OCCOC(=O)C(=C)C | . | . | . | 9.9 | . | 0.6
O=C(Nc1cc(Sc2nc3ccccc3s2)cc([N+](=O)[O-])c1)c1ccccc1 | ? | ? | ? | -2.1 | -35.6 | 6.8
CCOc1c(Cl)cc(CNCCc2c[nH]c3ccccc23)cc1OC | 22.4µM* | ? | 2.2% | -11.4 | 10.0 | -1.2
CNCCc1cnc[nH]1 | . | . | . | 21.5 | . | 6.4
CSc1ccc(C(=O)C2CCCN(C(=O)CCCn3cncn3)C2)cc1 (stereo not drawn) | -15.5% | -1.4% | ? | 38.2 | -21.1 | 10.9*
COc1ccc(CCNC(=O)Nc2ccccc2[N+](=O)[O-])cc1 | -8.0% | -0.4% | 2.5% | 67.4* | -5.4 | 36.6*
CC(=O)Oc1ccccc1/C=C1\CCOC1=O | 12.8% | . | -25.7% | -9.5 | -62.4* | -4.2
C=CCNC(=S)Nc1ccc(N(C)C)cc1 | 18.6% | -11.4% | ? | 24.2 | -36.3 | 29.2*
COc1ccc(/C=C2\COc3ccccc3C2=O)c(OC)c1 | ? | ? | 9.28µM* | 71.1* | 7.5 | 43.3*
Cc1cccc2cc(CN(Cc3ccc(F)cc3)Cc3nnnn3C3CCCC3)c(=O)[nH]c12 | 0.4% | -8.8% | 153.4% | -23.5 | -20.0 | -3.6
O=c1[nH]c2cc3c(cc2cc1CN(Cc1nnnn1C1CCCC1)C1CCCC1)OCCO3 | ? | . | 9.28µM* | 49.2 | -4.9 | 19.1
CCC(Sc1nnc(C)n2c1cc1occc12)C(=O)Nc1ccccc1OC (stereo not drawn) | . | . | . | . | -21.9 | .
COc1ccc(OC)c(/C=C/c2nc3ccccc3[nH]c2=O)c1 | 16.4% | -19.2% | -2.2% | -3.1 | -13.2 | -2.7
CC(C)NS(=O)(=O)c1ccc(OCC(=O)N2CCN(c3cccc(Cl)c3)CC2)cc1 | . | . | . | . | -10.6 | .
Cn1c(=O)c2c(nc3sccn32)n(C)c1=O | 16.3% | 1.0% | -24.8% | 11.4 | 11.5 | 20.3*
O=C(O)c1ccc(/C=C2\COc3ccccc3C2=O)cc1 | -4.6% | -33.7% | 30.7% | 63.1 | 33.5 | 22.2*
C/C(=N\Nc1nc(N)cc(Cl)n1)c1cccc([N+](=O)[O-])c1 | . | -19.7% | ? | 74.7* | -5.3 | 37.1*
O=C(CCC(=O)Nc1ccc(Cl)cc1)N/N=C/c1ccc2c(c1)OCO2 | . | ? | ? | -13.3 | -0.5 | -2.0
SMILES | HCV inhibitor | Pf growth 48h | Pf growth 96h | Shiga toxin inh | HCMV antiviral | CHX counter
COC(=O)C1N2C(=O)[C@@H](NC(=O)COc3ccccc3)[C@H]2SC1(C)C (stereo partly drawn) | 22.0% | . | . | . | 1.8 | .
Cn1c(=O)n(C)c2cc(N3CCOCC3)c(NC(=O)c3c(F)cccc3F)cc21 | . | . | . | . | 22.3 | .
CCN1C(C(=O)c2ccccc2)=C(OC(=O)C(C)C)c2ccccc2S1(=O)=O | . | . | . | . | -32.8 | .
Cc1cc(NC(=O)c2ccccc2F)ncc1NC(=O)c1cccs1 | -17.5% | 34.2% | 0.9% | 54.2 | -6.3 | 21.2*
COc1cc2c(cc1OC)C(C)N(C(=O)C(NC(=O)c1ccccc1)C(C)C)CC2 (stereo not drawn) | ? | ? | ? | -5.6 | 64.7 | -2.5
Brc1cc2c(cc1Br)OCCOCCOCCOCCO2 | -9.2% | 45.5% | 92.6% | -8.8 | 9.8 | -3.8
COCCNC(=S)N/N=C(\C)CCc1ccc2c(c1)OCO2 | -20.4% | ? | ? | 6.4 | -67.1* | 0.9
COc1ccc(OCC(=O)NC2CCCN(Cc3ccc(Cl)cc3)C2)cc1 (stereo not drawn) | ? | 13.1µM* | ? | -4.1 | -0.3 | -3.1
CC(=O)N1CCN(CC(O)COc2ccc(S(=O)(=O)N3CCOCC3)cc2)CC1 (stereo not drawn) | 14.6% | 10.5% | -13.1% | . | 36.8 | .
COC(=O)C1CSc2[nH]c(=O)sc2C1c1ccc(OC)c(OC)c1 (stereo not drawn) | -2.7% | 10.4µM* | ? | 4.0 | ? | -0.4
OC(COCc1ccc(Cl)cc1)CN1CCN(CC(O)COCc2ccc(Cl)cc2)CC1 (stereo not drawn) | 11.2µM* | ? | . | -21.8 | ? | -10.0
O=C(Nc1cc([N+](=O)[O-])ccc1F)C1CCN(S(=O)(=O)c2cccs2)CC1 | 6.5% | . | . | . | 1.9 | .
CCc1ccc(CNC(=O)c2ccc(Cn3c(=O)c4cccn4c4cccnc43)cc2)cc1 | . | . | . | . | 1.9 | .
Cc1ccc2cc3cc(C(=O)NCCCN4CCCCCC4)oc3nc2c1 | ? | ? | ? | 0.5 | 26.5 | 14.8
OC(COCc1ccc(Cl)cc1)CN1CCCCC1 (stereo not drawn) | -23.4% | 17.4% | ? | -9.5 | 4.9 | -6.4
Cc1ccc2cc(CN(Cc3nnnn3C3CCCC3)C3CCCCC3)c(=O)[nH]c2c1C | 9.4% | 15.8% | ? | 69.7* | -26.2 | 36.0*
COc1ccc(-c2ccc(SCc3cccnc3)nn2)cc1OC | ? | 2.2% | ? | 38.6 | -62.6* | 19.1*
c1cncc(CSc2ccc(-c3cccnc3)nn2)c1 | 1.6% | 36.1% | -10.2% | 67.2* | 13.7 | 15.9
O=C(CN1C(=O)COc2ccc(S(=O)(=O)N3CCCC3)cc21)N1CCN(c2ccc(F)cc2)CC1 | . | . | . | . | -4.0 | .
Cc1ccc2c(c1)c1c3n2CCN(C(=O)C2CC2)C3CCC1 (stereo not drawn) | -14.1% | . | ? | 27.8 | -21.8 | 6.8
CCC(=O)OC1=C(C(C)=O)N(Cc2ccccc2)S(=O)(=O)c2ccccc21 | . | . | . | . | 8.2 | .
CCOc1ccc(C(=O)OCCN(CC)CC)cc1 | -0.8% | 1.8% | 6.9% | 30.9 | -18.1 | 14.9
CCOC(=O)c1sc(=S)n(C)c1NC(=O)c1ccc(C(C)(C)C)cc1 | -17.8% | ? | -29.6% | -12.2 | -72.9* | -1.7
Cc1ccc2nc(C)n(-c3ccc(F)cc3)c(=O)c2c1 | 3.5% | 15.5% | -9.5% | 21.4 | -36.4 | 2.8
CC1(C)CC(=O)C(C=NCCN2CCN(C(=O)Cc3ccccc3)CC2)=C(O)C1 | -6.0% | . | ? | -11.0 | 16.2 | -0.6
CC(C)c1ccc(OCC(=O)N(c2ccccn2)C2CCCCC2)cc1 | ? | ? | 15.1% | 19.1 | -8.2 | 16.5*
